Laboratory results from PubChem BioAssay AID2315 (National Center for Advancing Translational Sciences (NCATS), 2010).
The campaign covered roughly 290,000 compounds. About 27,000 (9.3%) were called active. No stated cut-off is given here; in the data, active means inhibition mostly above about 28% (no sharp cut-off); inactive means mostly below about 43%. The sample as a whole holds a higher share of actives than the screen did.

Assay: A qHTS for Small Molecule Inhibitors of Shiga Toxin; further: 0% is about no effect
Settings: Vero cells, Shiga toxin protein synthesis inhibition reporter; at 38.7 µM, active compounds read high
In the case of `COc1ccc(C(=O)Nc2c(N)nc(SCC(=O)Nc3ccc(C(C)=O)cc3)[nH]c2=O)cc1`, the inhibition is reported as -1.66% (inactive).
In the case of `CCOC(=O)Cn1c(=O)n(Cc2ccc(OC)cc2)c(=O)c2cccnc21`, the inhibition is reported as -6.29% (inactive).
With `Cc1cc(NC(=O)CSc2nnnn2-c2ccc(F)cc2)no1` the inhibition was 24.2% (inactive).
In the case of `COc1cc(NS(=O)(=O)c2ccc(NC(=S)NC(=O)c3ccccc3)cc2)nc(OC)n1`, the inhibition is reported as -2.7% (inactive).
For `O=C(NC1=NCCS1)[C@H](Cc1ccccc1)N1C(=O)c2ccccc2C1=O`, the inhibition was -5.83% (inactive).
In the case of `COc1ccccc1OCCOc1ccc(/C=C2\C(=N)N3N=C(C)SC3=NC2=O)cc1`, the inhibition is reported as 2.39% (inactive).
For `COCC(C)NC(=O)c1ccc(Cl)c(Cl)c1` (stereo unspecified), the inhibition was -2.73% (inactive).
In the case of `O=C(Cn1nc([N+](=O)[O-])nc1Br)NC1CCCCC1`, the inhibition is reported as -1.71% (inactive).
In the case of `Cc1ccc(CNC(=O)CCC(=O)N2CC(C)Sc3ccccc32)cc1` (stereo unspecified), the inhibition is reported as 10.9% (inactive).
With `O=C(Nc1nnc(C2CC2)s1)c1cc(Cl)sc1Cl` the inhibition was 48% (active).
In the case of `CC(=O)NCCc1nc2cc(NC(=O)c3ccccc3)ccc2n1C`, the inhibition is reported as 38.3% (inactive).
For `Cc1cs/c(=N\N=C\c2ccc(O)cc2)n1Cc1ccco1`, the inhibition was 0% (active).
With `C#CCOc1ccc(/C=C2/C(=O)ON=C2C)cc1OCC` the inhibition was 13.8% (inactive).
In the case of `CS(=O)(=O)N(CC(=O)N1CCCCCC1)c1cccc(Cl)c1Cl`, the inhibition is reported as -8.4% (inactive).
With `Cc1c(S(=O)(=O)NC(C)c2ccccc2)c(=O)n(C)c(=O)n1C` (stereo unspecified) the inhibition was -36.1% (inactive).
In the case of `Cn1c(Nc2ccccc2)cc(=O)n(C)c1=O`, the inhibition is reported as -6% (inactive).
In the case of `COc1ccccc1NC(=O)C1CCCN(c2cc(C)nc3ncnn23)C1` (stereo unspecified), the inhibition is reported as 2.25% (inactive).
For `O=C(NC1CCCC1)c1cc(-c2ccccc2)on1`, the inhibition was 157% (active).
In the case of `CCN(CC)CCN1C(=O)C(=O)/C(=C(/O)c2ccccc2)C1c1ccccc1F` (stereo unspecified), the inhibition is reported as 19.4% (inactive).
In the case of `CC1CCN(C(=O)Cn2nnnc2CN2CCOCC2)CC1`, the inhibition is reported as 15.5% (inactive).
With `COc1cc(CN2CCC(C(N)=O)CC2)ccc1OCc1ccccc1` the inhibition was 50.5% (active).
For `CCc1ccccc1NC(=O)c1cc(-c2ccc3c(c2)OCO3)on1`, the inhibition was 25.8% (inactive).
In the case of `CC(NC(=O)CSc1nc2c(cc1C#N)CN(C)CC2)c1ccccc1` (stereo unspecified), the inhibition is reported as -9.63% (inactive).
With `O=C(c1cc2ccccc2s1)N1CCN(c2ccccn2)CC1` the inhibition was 9.52% (inactive).
For `COc1ccc(NC(=O)CC2COc3ccccc3O2)c(OC)c1` (stereo unspecified), the inhibition was 25% (inactive).
In the case of `COc1ccc(/C=N/S(=O)(=O)c2ccccc2)cc1OC`, the inhibition is reported as -10.1% (inactive).
In the case of `O=C(COC(=O)c1ccc(N2CCCC2=O)cc1)c1ccc(OC(F)F)cc1`, the inhibition is reported as -2.32% (inactive).
In the case of `Cc1ccc(NC(=O)[C@H](Cc2ccccc2)NC(=O)C2CCNCC2)cc1`, the inhibition is reported as -0.595% (inactive).
For `COC(=O)c1ccc(COC(=O)c2cnc(Cl)c(Cl)c2)cc1`, the inhibition was 87.3% (active).
With `O=C(Nc1cccc(Cl)c1Cl)c1ccccc1NC(=O)C1CC=CCC1C(=O)O` (stereo unspecified) the inhibition was 35.7% (active).
In the case of `COc1cc2c(C(=O)N(C)c3cc(Cl)ccc3OC)cn(C)c(=O)c2cc1OC`, the inhibition is reported as -4.23% (inactive).
In the case of `CC(C)OCCCNC(=O)CNC(=O)c1cccs1`, the inhibition is reported as -2.7% (inactive).
With `Cn1nccc1/C=N\NC(=O)c1ccc(Cl)cc1` the inhibition was 30.8% (active).
In the case of `CCOC(=O)c1cnc(SCc2nc(N)nc(Nc3ccc(OC)cc3)n2)nc1N`, the inhibition is reported as 19.9% (inactive).
For `Cc1cccn2c(=O)c(/C=C(\C#N)C(N)=O)c(N3CCCCCC3)nc12`, the inhibition was -3.79% (inactive).
In the case of `COc1ccccc1C(=O)NC(CCSC)C(=O)NNC(=O)c1csc(N2CCOCC2)n1` (stereo unspecified), the inhibition is reported as -15.3% (inactive).
For `CSc1ccccc1NC(=O)c1cc(C2CC2)on1`, the inhibition was 19.8% (active).
For `COc1cccc(/C=C/C(=O)Nc2ccc3c(c2)OCCO3)c1`, the inhibition was 70.9% (active).
For `CCOC(=O)NC(=O)/C(C#N)=C\c1ccccc1`, the inhibition was -2.62% (inactive).
For `Cc1ccc(-c2csc(NC(=O)Cn3[nH]c(=O)c4ccccc4c3=O)n2)cc1`, the inhibition was 42.6% (inactive).
In the case of `O=C1N=C(N2CCc3ccccc3C2)S/C1=C\c1ccc(O)cc1`, the inhibition is reported as 33% (inactive).
For `C=CCn1c(=NC(=O)c2ccc(S(=O)(=O)N3CCCC3)cc2)sc2cc(NC(C)=O)ccc21`, the inhibition was -8.21% (inactive).
For `CCCC(=O)Nc1cccc(-c2cn3ccsc3n2)c1`, the inhibition was 22.4% (inactive).
With `Cc1ccc(C)c(C(=O)N2CCC(n3nccc3NC(=O)C3CC3)CC2)c1` the inhibition was -24.8% (inactive).
In the case of `CCN(C(=O)COC(=O)c1ccc(COc2ccc3c(C)cc(=O)oc3c2)cc1)C1CCS(=O)(=O)C1` (stereo unspecified), the inhibition is reported as 33% (inactive).
With `CCCC(C(=O)NC1CCCC1)N(C(=O)Cn1nnc(-c2ccc(C)o2)n1)c1cccc(O)c1` (stereo unspecified) the inhibition was -4.05% (inactive).
With `CCc1ccc(NC(=O)Cn2nnc(C(=O)NCc3ccc(OC)cc3)c2N)cc1` the inhibition was 6.32% (inactive).
For `CC(C)[C@H](NC(=O)N1CCn2c1nc1ccccc12)C(=O)NCc1ccc2c(c1)OCO2`, the inhibition was 10.7% (inactive).
For `Cc1ccc(/C(N)=N/OC(=O)COc2ccc(Cl)c(C)c2)cc1`, the inhibition was 21.4% (inactive).
In the case of `COc1ccc(S(=O)(=O)N(CC(=O)N/N=C/c2ccc(C(=O)O)cc2)Cc2ccccc2)cc1OC`, the inhibition is reported as 1.95% (inactive).
For `CCn1c(SCC(=O)Nc2nc3ccc(OC)cc3s2)nnc1-c1ccoc1C`, the inhibition was 56.7% (inactive).
With `Cc1nc2ccccc2n1CC(O)c1ccccc1` (stereo unspecified) the inhibition was -2.2% (inactive).
In the case of `Cc1cccc(CS(=O)(=O)c2ncc(Cl)c(C(=O)Nc3ccc(F)cc3)n2)c1`, the inhibition is reported as 53.3% (active).
With `CN(C)S(=O)(=O)N1CCC(Oc2cccc(C(=O)NCCCC3CCCC3)c2)CC1` the inhibition was 56.6% (active).
For `Cc1c(C(=O)N/N=C/c2ccccc2)[nH]c2c([N+](=O)[O-])cccc12`, the inhibition was -9.32% (inactive).
In the case of `COC(=O)c1ccccc1NC(=S)NC(=O)c1ccccc1F`, the inhibition is reported as -1.7% (inactive).
For `CN(Cc1ccc2nsnc2c1)Cc1nc(Cc2cccc(F)c2)no1`, the inhibition was 1.39% (inactive).
With `CCOc1ccc(CN2CCN(Cc3c[nH]c4ccccc34)CC2)cc1` the inhibition was -7.52% (inactive).
With `Cc1cccc(OCC(=O)NCC(=O)N/N=C/c2ccc(N(C)C)cc2)c1` the inhibition was -12.5% (inactive).
In the case of `CN(Cc1cnccn1)C(=O)c1cc(COc2cccc(C(F)(F)F)c2)on1`, the inhibition is reported as 60.3% (active).
For `Cn1c(S(=O)(=O)O)nc2ccccc21`, the inhibition was -9% (inactive).
